A short description of assay [1]: sensitizers of A549 cells to miR-34 induction, primary screen, imaging, A549 dox-inducible miR-34, nuclei and caspase counts (AID 1347080). Particulars: A549 miR-34 inducible, Hoechst nuclei count, 48 h.
Assay [2] can be described thus: survival rescue of mitochondrial mutant cells in low glucose, primary screen, MELAS cybrids, Rieske KO mouse fibroblasts, CellTiter-Glo (AID 1508586;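 active = mean z-score across replicates of 1.96 or higher in either the MELAS or the Rieske mutant cell line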;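 note: z relative to plate mean and SD of compound and empty wells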).
Where [3] appears, read: stronger effect = lower value, cell number ratio, induced over uninduced.
[4] abbreviates: measured here: relative caspase fold change +Dox/-Dox.
Setting [5] is: measured here: total cells with miR-34 induction, stronger effect = lower value.
Where [6] appears, read: measured here: total cells without miR-34 induction.
Where [7] appears, read: MELAS cybrid survival, CellTiter-Glo 48 h, stronger effect = higher value.
Where [8] appears, read: Rieske KO mouse fibroblast survival, CellTiter-Glo 72 h.

The source made the active and inactive calls.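 Rule for the calls, unless noted: active = compounds whose cell count with miR-34 switched on is under 0.7 times the count with it off; inactive = the rest.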 *1 amine or outer side, *2 acyl side, *3 side chain or, on linkers, in order; H or OH if unused. Where a SMILES comes first, the peptide text is derived from it. Bridges are numbered along the chain shown (N, C = ends). [ ]: non-standard residue; d: D form. The star is where a group is joined. ξ: configuration not given here. pTerphenylCO(4''-OnC5H11) = CCCCCOc1ccc(-c2ccc(-c3ccc(C(=O)*)cc3)cc2)cc1; ξOrn(4,5-diOH) = O=C(C(CC(O)C(O)N[*:3])N[*:1])[*:2]; ξhTyr(βξ-OH,γξ-OH) = NC(C(=O)O)C(O)C(O)c1ccc(O)cc1; ξPro(3ξ-OH,4ξ-Me) = CC1CNC(C(=O)O)C1O; Hyp = O=C(O)[CH]1C[CH](O)CN1

22 compounds from PubChem BioAssay can be followed below.
Note: test concentration not given here.

Regarding `C[C@]12CC[C@H]3c4ccc(OC(=O)c5ccccc5)cc4CC[C@H]3[C@@H]1CCC2O` (some centres not stated), the fold change in assay [1] (setting [3]) is 0.921 (inactive); in assay [1] (setting [4]), 0.673. In addition, the cell count stood at 8340 in assay [1] (setting [5]) and 9050 in assay [1] (setting [6]). The figures for the z-score in assay [2] (setting [7]) and in assay [2] (setting [8]) were -0.15 (inactive) and -0.151, respectively.

Consider `C#C[C@@]1(OC(C)=O)CC[C@H]2[C@@H]3CCC4=CC(OC(C)=O)CC[C@@H]4[C@@H]3CC[C@@]21C` (some centres not stated), for which the results for the fold change in assay [1] (setting [3]) and in assay [1] (setting [4]) were 0.978 (inactive) and 0.478, respectively. Also, the cell count in assay [1] (setting [5]) is 8080; in assay [1] (setting [6]) it was 8260. For the same compound, the z-score in assay [2] (setting [7]) is -0.279 (inactive); in assay [2] (setting [8]), -0.148.

For the compound `C=C1CCC(O)CC1=CC=C1CCC[C@@]2(C)[C@H]1CC[C@H]2C(C)CCCC(C)(C)O` (some centres not stated), the fold change was 0.933 (inactive) in assay [1] (setting [3]) and 0.682 in assay [1] (setting [4]). Moreover, the figures for the cell count in assay [1] (setting [5]) and in assay [1] (setting [6]) were 7650 and 8200, respectively. Further, the z-score in assay [2] (setting [7]) was -0.475 (inactive); in assay [2] (setting [8]) it was 0.00368.

As for `C=C[C@@]1(C)CC(=O)[C@@]2(O)[C@@]3(C)C(O)CCC(C)(C)[C@@H]3C(O)C(OC(C)=O)[C@@]2(C)O1` (some centres not stated), the figures for the fold change in assay [1] (setting [3]) and in assay [1] (setting [4]) were 0.968 (inactive) and 1.19, respectively. The values for the cell count in assay [1] (setting [5]) and in assay [1] (setting [6]) were 8540 and 8820, respectively. The values for the z-score in assay [2] (setting [7]) and in assay [2] (setting [8]) were 0.411 (inactive) and -0.394, respectively.

For `O=C(O)CCCCC1SC[C@@H]2NC(=O)N[C@H]12` (some centres not stated), the fold change in assay [1] (setting [3]) was 0.883 (inactive); in assay [1] (setting [4]) it was 0.431. Besides, the cell count was 8160 in assay [1] (setting [5]) and 9250 in assay [1] (setting [6]). For the same compound, the results for the z-score in assay [2] (setting [7]) and in assay [2] (setting [8]) were -0.0238 (inactive) and -0.137, respectively.

Turning to `C=CCc1ccc(O)c(-c2cc(CC=C)ccc2O)c1`, the fold change is 0.923 (inactive) in assay [1] (setting [3]) and 0.657 in assay [1] (setting [4]). The cell count in assay [1] (setting [5]) is 7490; in assay [1] (setting [6]), 8120. Moreover, the z-score in assay [2] (setting [7]) is 0.173 (inactive); in assay [2] (setting [8]), -0.0672.

For the compound `CC(C)c1onc(-c2c(Cl)cccc2Cl)c1COc1ccc(C=Cc2cccc(C(=O)O)c2)c(Cl)c1`, the fold change was 0.901 (inactive) in assay [1] (setting [3]) and 1.37 in assay [1] (setting [4]). Besides, the cell count in assay [1] (setting [5]) is 7080; in assay [1] (setting [6]) it was 7860. Besides, the values for the z-score in assay [2] (setting [7]) and in assay [2] (setting [8]) were 0.359 (inactive) and -0.609, respectively.

As for `O=C(NS(=O)(=O)c1ccc(Br)s1)c1ccc(Cl)cc1Cl`, the fold change in assay [1] (setting [3]) was 0.902 (inactive); in assay [1] (setting [4]) it was 0.488. Besides, the values for the cell count in assay [1] (setting [5]) and in assay [1] (setting [6]) were 7360 and 8160, respectively. The z-score in assay [2] (setting [7]) is -0.252 (inactive); in assay [2] (setting [8]) it was -0.754.

In the case of `COC(=O)[C@]12CCC(C)(C)C[C@@H]1[C@@H]1C(=O)C=C3[C@]4(C)C=C(C#N)C(=O)C(C)(C)[C@@H]4CC[C@@]3(C)[C@]1(C)CC2`, the fold change in assay [1] (setting [3]) is 0.818 (inactive); in assay [1] (setting [4]), 0.469. Moreover, the cell count amounted to 308 in assay [1] (setting [5]) and 376 in assay [1] (setting [6]). In addition, the z-score in assay [2] (setting [7]) is -0.649 (inactive); in assay [2] (setting [8]), -3.82.

In the case of `Cc1c(C(=O)Nc2ccc(N3CC(C)OC(C)C3)nc2)cccc1-c1ccc(OC(F)(F)F)cc1` (configuration not stated), the fold change in assay [1] (setting [3]) was 0.962 (inactive); in assay [1] (setting [4]), 0.609. Moreover, the cell count in assay [1] (setting [5]) was found to be 6270; in assay [1] (setting [6]), 6520. Further, the z-score in assay [2] (setting [7]) is -0.33 (inactive); in assay [2] (setting [8]) it was 0.503.

For the compound `COc1cc(OC)c(C=CS(=O)(=O)Cc2ccc(OC)c(NCC(=O)O)c2)c(OC)c1`, the fold change in assay [1] (setting [3]) was 1.02 (inactive); in assay [1] (setting [4]) it was 0.641. Also, the cell count in assay [1] (setting [5]) worked out at 1610; in assay [1] (setting [6]), 1580. Also, the figures for the z-score in assay [2] (setting [7]) and in assay [2] (setting [8]) were 0.468 (inactive) and -0.375, respectively.

As to `CCC[C@@H]1OC2C[C@H]3[C@@H]4CCC5=CC(=O)C=C[C@]5(C)[C@@H]4C(O)C[C@]3(C)[C@@]2(C(=O)CO)O1` (some centres not stated), the fold change is 1.01 (inactive) in assay [1] (setting [3]) and 0.72 in assay [1] (setting [4]). Moreover, the cell count in assay [1] (setting [5]) came to 3350; in assay [1] (setting [6]), 3330. In addition, the figures for the z-score in assay [2] (setting [7]) and in assay [2] (setting [8]) were -0.541 (inactive) and -0.57, respectively.

For the compound `CC(C)(C)c1cc(C=C(C#N)C(N)=S)cc(C(C)(C)C)c1O`, the fold change in assay [1] (setting [3]) was 0.89 (inactive); in assay [1] (setting [4]), 0.706. Moreover, the cell count in assay [1] (setting [5]) worked out at 3790; in assay [1] (setting [6]) it was 4260. Further, the z-score was -0.383 (inactive) in assay [2] (setting [7]) and -0.375 in assay [2] (setting [8]).

With `CC(C)C1C(=O)NC(CCCN=C(N)N)C(=O)NCC(=O)NC(CC(=O)O)C(=O)NC(Cc2ccccc2)C(=O)N1C` (configuration not stated), the fold change was 0.841 (inactive) in assay [1] (setting [3]) and 0.758 in assay [1] (setting [4]). Also, the cell count worked out at 304 in assay [1] (setting [5]) and 361 in assay [1] (setting [6]). Moreover, the results for the z-score in assay [2] (setting [7]) and in assay [2] (setting [8]) were 0.703 (inactive) and -0.232, respectively.

Consider `CC(=CC(=O)Nc1ccccc1C(=O)O)c1ccc2ccccc2c1`, for which the fold change in assay [1] (setting [3]) was 0.983 (inactive); in assay [1] (setting [4]) it was 1.42. The cell count was 7300 in assay [1] (setting [5]) and 7430 in assay [1] (setting [6]). Also, the z-score in assay [2] (setting [7]) was -0.436 (inactive); in assay [2] (setting [8]) it was 0.934.

As to `CCC(=O)O[C@@]1(C(=O)CCl)[C@@H](C)C[C@H]2[C@@H]3CCC4=CC(=O)C=C[C@]4(C)[C@]3(F)[C@H](O)C[C@@]21C`, the fold change is 0.838 (inactive) in assay [1] (setting [3]) and 0.869 in assay [1] (setting [4]). Moreover, the cell count in assay [1] (setting [5]) came out at 5560; in assay [1] (setting [6]) it was 6630. In addition, the z-score in assay [2] (setting [7]) was -0.516 (inactive); in assay [2] (setting [8]) it was -0.656.

As to `CCCCCOc1ccc(-c2ccc(-c3ccc(C(=O)NC4CC(O)C(O)NC(=O)C5C(O)C(C)CN5C(=O)C(C(C)O)NC(=O)C(C(O)C(O)c5ccc(O)cc5)NC(=O)C5CC(O)CN5C(=O)C(C(C)O)NC4=O)cc3)cc2)cc1` (stereo not drawn) ({pTerphenylCO(4''-OnC5H11)}-[ξOrn(4,5-diOH)]T[Hyp][ξhTyr(βξ-OH,γξ-OH)]T[ξPro(3ξ-OH,4ξ-Me)]; lactam 1-C; configuration not given here), the values for the fold change in assay [1] (setting [3]) and in assay [1] (setting [4]) were 0.963 (inactive) and 0.515, respectively. Besides, the cell count in assay [1] (setting [5]) was determined as 5590; in assay [1] (setting [6]), 5810. Besides, the results for the z-score in assay [2] (setting [7]) and in assay [2] (setting [8]) were 0.0456 (inactive) and -0.136, respectively.

As to `CC(=O)NC1C(N=C(N)N)C=C(C(=O)O)O[C@H]1C(O)C(O)CO` (some centres not stated), the fold change in assay [1] (setting [3]) was 0.903 (inactive); in assay [1] (setting [4]), 0.622. The cell count in assay [1] (setting [5]) came to 9700; in assay [1] (setting [6]) it was 10700. Moreover, the z-score was -0.333 (inactive) in assay [2] (setting [7]) and 0.922 in assay [2] (setting [8]).

Regarding `CN1CCN(C(=O)c2cc3cc(Cl)ccc3[nH]2)CC1`, the fold change in assay [1] (setting [3]) was 1 (inactive); in assay [1] (setting [4]), 0.614. In addition, the results for the cell count in assay [1] (setting [5]) and in assay [1] (setting [6]) were 8330 and 8310, respectively. Further, the values for the z-score in assay [2] (setting [7]) and in assay [2] (setting [8]) were -0.282 (inactive) and -0.0205, respectively.

Regarding `CC(C)c1nc(CN(C)C(=O)NC(CCN2CCOCC2)C(=O)NC(CCC(Cc2ccccc2)NC(=O)OCc2cncs2)Cc2ccccc2)cs1` (configuration not stated), the fold change is 0.977 (inactive) in assay [1] (setting [3]) and 0.47 in assay [1] (setting [4]). Moreover, the cell count in assay [1] (setting [5]) is 5730; in assay [1] (setting [6]) it was 5860. Also, the z-score was -0.312 (inactive) in assay [2] (setting [7]) and -0.261 in assay [2] (setting [8]).

With `CCOC(=O)O[C@@]1(C(=O)OCCl)CC[C@H]2[C@@H]3CCC4=CC(=O)C=C[C@]4(C)[C@@H]3C(O)C[C@@]21C` (some centres not stated), the fold change was 0.859 (inactive) in assay [1] (setting [3]) and 1.25 in assay [1] (setting [4]). The cell count in assay [1] (setting [5]) is 5320; in assay [1] (setting [6]), 6190. Also, the values for the z-score in assay [2] (setting [7]) and in assay [2] (setting [8]) were -0.313 (inactive) and -0.191, respectively.

On to `C[C@]12C=CC(=O)N[C@@H]1CC[C@@H]1[C@H]2CC[C@]2(C)C(C(=O)Nc3cc(C(F)(F)F)ccc3C(F)(F)F)CC[C@@H]12` (some centres not stated), for which the values for the fold change in assay [1] (setting [3]) and in assay [1] (setting [4]) were 0.962 (inactive) and 0.927, respectively. Moreover, the values for the cell count in assay [1] (setting [5]) and in assay [1] (setting [6]) were 6640 and 6910, respectively. In addition, the z-score was -0.568 (inactive) in assay [2] (setting [7]) and 0.0125 in assay [2] (setting [8]).
